Test results reported in PubChem BioAssay (Tox21).
Inconclusive results are not listed. Entries that show only a call come without a potency. Values without a mark were called inactive. The source made the active and inactive calls. Calls come from the whole dose curve.

Target: Muscarinic acetylcholine receptor M1 (Homo sapiens) (UniProt P11229)
Assay: Cholinergic receptor muscarinic 1 (CHRM1) small molecule antagonists, cell-based qHTS assay (AID 1963588); note: nearly all actives have a fitted effect of over 40% in size
Details: CHRM1-CHO antagonist mode, calcium flux fluorescence; series mostly up to 61.5 µM
Source text: National Center for Advancing Translational Sciences [NCATS]
Division of Preclinical Innovation [DPI]
U.S. Environmental Protection Agency [EPA]
National Institutes of Environmental Health Sciences [NIEHS]
National Toxicology Program [NTP]
U.S. Food and Drug Administration [FDA]
The CHRM1 is a muscarinic receptor. This receptor plays a crucial role in learning and memory processes and has long been identified as a promising therapeutic target for the improvement of cognitive decline in Alzheimer's disease (AD). The CHRM1-CHO cell line stably expressing human muscarinic acetylcholine receptor M1 (CHRM1) can be used for screening agonists and antagonists of interactions between CHRM1 and its ligands. The CHRM1-CHO Calcium Flux Assay is a homogeneous fluorescence-based assay for detecting the intracellular calcium level using FDSS kinetic plate reader system.
Tox21 Assay Protocol Summary:
CHRM1-CHO cells were dispensed at 1000 cells/3uL/well in 1536-well black-clear bottom plates using a Multidrop Dispenser. After the assay plates were incubated at a 37 C/5% CO2 incubator for 18 h, 3 uL of Dye Loading Buffer was transferred to the assay plate by a Flying Reagent Dispenser. The assay plates were incubated at 37 C for 1h. For antagonist mode, 23 nL of compounds dissolved in DMSO, positive controls or DMSO only was transferred to the assay plate by a pin tool. After 5 min incubation at room temperature, 1.5 uL of acetylcholine at 50nM was added to each well. The fluorescence intensity in the plates was measured using FDSS 7000EX kinetic plate reader for 3 min at 1 sec intervals. Each test compound was measured at 15 concentrations in three independent runs.
Potency is the fitted concentration of half-maximal effect.

Chain of Muscarinic acetylcholine receptor M1 (Homo sapiens) (P11229 whole entry, looked up): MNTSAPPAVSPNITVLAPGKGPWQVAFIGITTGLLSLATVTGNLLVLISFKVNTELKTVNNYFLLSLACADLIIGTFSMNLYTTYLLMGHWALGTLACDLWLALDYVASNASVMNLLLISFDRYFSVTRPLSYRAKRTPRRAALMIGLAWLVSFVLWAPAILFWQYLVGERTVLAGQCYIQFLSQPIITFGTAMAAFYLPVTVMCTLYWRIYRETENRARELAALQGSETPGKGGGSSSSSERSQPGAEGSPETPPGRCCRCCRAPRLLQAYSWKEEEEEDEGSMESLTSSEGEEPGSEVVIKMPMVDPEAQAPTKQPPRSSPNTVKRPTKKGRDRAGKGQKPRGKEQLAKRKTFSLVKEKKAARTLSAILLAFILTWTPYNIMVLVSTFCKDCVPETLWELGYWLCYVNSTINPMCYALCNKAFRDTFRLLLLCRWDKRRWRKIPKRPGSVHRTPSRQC

Row | SMILES | Potency | activity, negative = inhibition
1 | CCOP(=S)(OCC)Oc1cc(C)nc(C(C)C)n1 | inactive | –
2 | C[C@]12CCC(=O)C=C1CC[C@@H]1[C@@H]2CC[C@]2(C)C(=O)CC[C@@H]12 | inactive | –
3 | CCCCCCOC(=O)c1ccccc1C(=O)OCCCCCC | inactive | –
4 | ClCCOCCCl | inactive | –
5 | CC(C)=CC1C(C(=O)OCN2C(=O)C3=C(CCCC3)C2=O)C1(C)C (stereo not given) | 8.18 µM (active) | –
6 | O=Cc1ccco1 | inactive | –
7 | N#Cc1ccncc1 | inactive | –
8 | COc1cc(N)c(Cl)cc1C(=O)NC1CN2CCC1CC2 (stereo not given) | inactive | –
9 | Cc1ccc([N+](=O)[O-])cc1C | inactive | –
10 | Oc1cc(Cl)ccc1Cl | inactive | –
11 | COc1ccccc1OC | inactive | –
12 | Cc1cccc(N=Nc2ccc(N(C)C)cc2)c1 | inactive | –
13 | C=CC1(C)OC(=O)N(c2cc(Cl)cc(Cl)c2)C1=O (stereo not given) | inactive | –
14 | CC(C)NC(C)C | inactive | –
15 | COC(=O)c1ccccc1N | inactive | –
16 | S=C=S | inactive | –
17 | C=CCCl | inactive | –
18 | Nc1cccnc1 | inactive | –
19 | N#CCCCCC#N | inactive | –
20 | c1ccc(N2CCNCC2)cc1 | inactive | –

Row | SMILES | Potency | activity, negative = inhibition
21 | O=C/C(Cl)=C(/Cl)C(=O)O | inactive | –
22 | C#CCOC(C(=O)OCCN(C)C)(c1ccccc1)c1ccccc1 | inactive | –
23 | c1ccc(-c2ccccc2)cc1 | inactive | –
24 | O=c1oc2ccccc2c(O)c1C(CC(O)c1ccc(-c2ccc(Br)cc2)cc1)c1ccccc1 (stereo not given) | 25.1 µM (active) | –
25 | CCC(=O)c1ccccc1 | inactive | –
26 | Brc1c(Br)c(Br)c(Oc2c(Br)c(Br)c(Br)c(Br)c2Br)c(Br)c1Br | – | -22.2% [at 12.6 µM]
27 | C=C(C)[C@@H]1CC=C(C=O)CC1 | inactive | –
28 | CNC(=O)Oc1ccccc1OC(C)C | inactive | –
29 | O=C(O)c1ccccn1 | inactive | –
30 | O=S(=O)(O)OOS(=O)(=O)O | inactive | –
31 | Oc1ccccc1-c1ccccc1 | inactive | –
32 | N#CSCSC#N | inactive | –
33 | O=C(CBr)c1ccc(O)cc1 | inactive | –
34 | COC(=O)c1cncn1C(C)c1ccccc1 (stereo not given) | inactive | –
35 | CCC(=O)O[C@@H]1C=C2CCC3C(CCC4(C)C3CC[C@@H]4OC(=O)CC)C2CC1 (stereo not given in full) | inactive | –
36 | C[N+](C)(C)Cc1ccccc1 | inactive | –
37 | CN(C)C(=O)Nc1cccc(C(F)(F)F)c1 | inactive | –
38 | CCNc1nc(NCC)nc(SC)n1 | inactive | –
39 | CCCCON=O | inactive | –
40 | CN1CSC(=S)N(C)C1 | inactive | –
